Screens as filed in PubChem.
Sampled rows, rich in hits. Any-hit rate of the full collection: about 2.3%.
CHO-K1 Ca PAM = M1 PAM counterscreen hit in parental CHO-K1 cells; ATP EC20, Fluo-8 calcium fluorescence; 0% at ATP EC20, 100% at ATP max; activation, % at 3 µM; 360,000 tested, 0.02% active; AID 602247;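 active = activation above the run cutoff, the mean activation of all test compounds plus 3 SD, cut at about 40% in these data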;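 note: peak over basal fluorescence ratio in a 140 s read after ATP addition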
CHRM1 PAM = human CHRM1 positive allosteric modulation | CHO-K1 hM1, Fluo-8 calcium fluorescence, ACh EC20; 0% = ACh EC20, 100% = maximal ACh | activation, % at 3 µM | 360,000 tested, 0.088% active; in the data active = activation above about 19%, passing the limit was not always enough
Target sequence (P11229 whole entry, looked up): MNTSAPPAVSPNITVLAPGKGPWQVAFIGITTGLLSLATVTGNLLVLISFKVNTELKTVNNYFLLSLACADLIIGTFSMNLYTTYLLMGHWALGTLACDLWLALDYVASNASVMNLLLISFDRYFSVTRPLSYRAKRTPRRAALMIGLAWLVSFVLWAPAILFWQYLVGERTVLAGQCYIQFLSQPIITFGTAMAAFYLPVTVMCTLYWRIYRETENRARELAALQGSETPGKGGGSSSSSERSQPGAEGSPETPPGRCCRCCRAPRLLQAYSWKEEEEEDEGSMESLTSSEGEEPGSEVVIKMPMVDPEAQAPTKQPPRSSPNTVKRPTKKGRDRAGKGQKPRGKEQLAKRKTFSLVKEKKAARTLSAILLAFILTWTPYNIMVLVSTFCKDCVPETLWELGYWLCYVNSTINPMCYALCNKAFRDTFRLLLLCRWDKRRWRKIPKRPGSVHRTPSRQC
M1 antag = human CHRM1 antagonism; CHO-K1 hM1, Fluo-8 calcium fluorescence, ACh EC80 antagonist; inhibition, % at 3 µM; 360,000 tested, 1.3% active; P11229;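 active = percent inhibition above its own plate's cutoff, namely the mean of that plate's compound wells plus 3 SD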;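 note: peak over basal fluorescence ratio during 140 s after agonist addition; 0% = ACh EC80 plus DMSO and 100% = DMSO alone without agonist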
M1 ag = human M1 muscarinic receptor agonism | CHO-K1 hM1, Fluo-8 calcium fluorescence, agonist mode; 0% DMSO, 100% acetylcholine EC100 | 360,000 tested, 0.33% active | activation, % at 3 µM | AID 588814 | P11229;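 active = activation above the run's mean compound activation plus 3 SD, cut at about 16% in these data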;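 note: peak over basal fluorescence ratio within a 140 s kinetic read after compound addition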
M1 ag parental = counter-screen for M1 agonists: effect in parental CHO-K1 cells. Fluo-8 calcium fluorescence; scaled to maximal ATP response, vehicle zero. activation, % at 3 µM. 360,000 tested, 0.48% active. AID 602248; in the data active = activation above about 15%;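 note: untransfected CHO-K1 host cells lacking M1 receptor as counterscreen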
CHO-K1 Ca antag = counter-screen for M1 antagonists: effect in parental CHO-K1 cells; ATP-induced calcium, Fluo-8 fluorescence; inhibition, % at 3 µM; 360,000 tested, 0.6% active;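 active = inhibition above a per-plate cutoff, the plate's mean sample inhibition plus 3 SD, cut at about 24% in these data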;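 note: 0% = DMSO plus EC80 ATP and 100% = DMSO alone without ATP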
* = called active by the depositor; . = no result shown.

SMILES	CHO-K1 Ca PAM	CHRM1 PAM	M1 antag	M1 ag	M1 ag parental	CHO-K1 Ca antag
COc1ccc(C(C(=O)NC2CCCC2)N(Cc2ccccc2)C(=O)CNC(=O)c2ccco2)cc1 (centres undefined)	-4	1	10	2	1	32*
Cc1ccc2c(c1)N(CC(=O)NCC(C)c1ccccc1)C(=O)c1cccnc1O2 (centres undefined)	33	10	-6	0	1	-7
CC(OC(=O)Cn1cnc2c1c(=O)n(C)c(=O)n2C)C(=O)NC1CCCCC1C (centres undefined)	-1	4	-5	-3	1	-1
CCCC(O)(c1ccc(Cl)cc1)C(CN1CCOCC1)c1ccccc1 (centres undefined)	0	-21	61*	-8	0	0
CCN(CC)CCNC(=O)c1ccc(Cl)c(S(=O)(=O)Nc2ccc(Cl)cc2)c1	18	0	-3	-7	1	-13
COc1ccc(-c2sc(Nc3ccccc3)n[n+]2-c2ccc(F)cc2)cc1Br	-1	5	-7	-5	0	-7
C[C@H]1CN([C@@H](C)CO)C(=O)c2cccc(NC(=O)Nc3ccc(C(F)(F)F)cc3)c2O[C@@H]1CN(C)S(=O)(=O)c1ccc(Cl)cc1	6	10	-5	-3	0	-6
CCOC(=O)[C@]12CCC=C1N(Cc1ccco1)C(=O)[C@H](CC(=O)NCc1cccs1)C2	5	.	.	.	1	-15
CCN(CC)CCNC(=O)c1ccc(NC(=O)c2c(C)nn(-c3ccc(F)cc3)c2Cl)cc1	3	-33	101*	-10	3	-1
CN(C)CCCOc1ccc2c(c1)Sc1ccccc1CC2=O	25	0	-2	24*	4	-2
O=C1CN(S(=O)(=O)c2ccc(F)cc2)c2ccccc2N1	-9	21	-11	1	0	28*
COc1ccc(C(=O)OCCN2CCCCC2)cc1	11	9	-8	-14	0	-1
CN1CCN(c2ccc(Cl)cc2NS(=O)(=O)c2ccccc2Cl)CC1	14	-19	36*	-3	2	2
Cn1nccc1C(=O)NC1CCCc2c1cnn2-c1ccc(C(C)(C)C)cc1 (centres undefined)	-15	-8	34*	1	14	33*
NC(=O)c1ccsc1NC(=O)COC(=O)Cc1c[nH]c2ccccc12	-18	-13	20	7	13	20
CCc1ccc(Nc2n[n+](-c3ccccc3)c(-c3ccc(N(CC)CC)cc3)s2)cc1	6	-13	39*	9	14	18
O=C(CS(=O)(=O)Cc1ccccc1)N1CCN(c2ccccc2F)CC1	-16	11	-10	-1	3	-4
Nc1ccc(-c2c3ccc(=O)cc-3oc3cc(O)ccc23)cc1C(=O)O	-28	-38	55*	278*	133*	27*
NC(=O)C1CCN(c2nc3c(S(=O)(=O)c4ccccc4)nnn3c3ccccc23)CC1	7	2	2	-3	1	-10
COc1ccccc1CNC(=O)c1ccccc1NC(=O)C1=C(C)OCCS1	-12	-10	17	-2	3	-1
CSc1ccccc1NC(=S)NCc1ccc(Cl)cc1	13	-10	26*	-2	2	-3
Cc1cccc(-n2nnnc2SCn2nnc3ccccc3c2=O)c1	-6	-8	10	-2	2	27*
CN(Cc1ccc(OC(F)F)cc1)C(=O)c1ccc(S(=O)(=O)N(C)c2ccccc2)cc1	-18	-13	21	-3	5	-5
Cc1cc(C)cc(NC(=O)Nc2ccc3c(c2)N(C)C(=O)CS3)c1	-2	-29	44*	-2	13	21
COc1ccc(CNC[C@@H](CCCCN(C)Cc2ccc(OC)cc2)N2C[C@H](c3ccccc3)N(CCc3ccc(Cl)c(Cl)c3)C(=O)C2=O)cc1	4	-5	7	21*	30*	-3
SMILES	CHO-K1 Ca PAM	CHRM1 PAM	M1 antag	M1 ag	M1 ag parental	CHO-K1 Ca antag
Cc1nn(-c2ccccc2)c(Cl)c1/C=C/C(=O)c1ccccc1	-6	2	-26	-1	0	28*
COc1ccccc1C(=O)NC(=S)NNC(=O)c1sc2ccccc2c1Cl	3	-8	3	0	0	-3
CN(C)CCOCCSc1ccc(Cl)cc1	18	-8	5	-7	0	-3
Cc1ccc(-c2cc(C(=O)N3CCN(c4ccccc4O)CC3)c3ccccc3n2)o1	-21	-14	42*	4	8	4
CCCCNc1c2c3c(cccc3n(C)c1=O)C(=O)c1ccccc1-2	-4	-23	75*	141*	123*	69*
CCN(CC)c1ccc2cc(C(=O)c3cccs3)c(=O)oc2c1	-1	-36	60*	131*	74*	40*
COc1ccc(C(CCNCc2ccc(OC(C)C)cc2)c2ccccc2OC)cc1 (centres undefined)	-4	10	1	3	18*	14
COC(=O)Cn1nc(-c2ccc(C)c(S(=O)(=O)N(C)C)c2)c2ccccc2c1=O	8	7	-10	-2	0	1
C=CCn1c(SCC(C)=O)nnc1-c1ccc2ncccc2c1	10	4	-7	-2	2	3
CC1=CC(=O)C=C(C)C1=NOS(=O)(=O)c1ccccc1	20	4	18*	11	11	-3
O=C(COC(=O)c1cnccn1)NCCc1ccc(Cl)cc1	-14	9	-9	-2	1	-3
COc1cc(NC(=O)C/C(C)=N/NC(=O)C(=O)NC2CCCCC2)c(OC)cc1Cl	-13	3	-8	-3	-1	3
COc1ccc(-c2cn3nc(SCC(=O)NC4CCCCC4)ccc3n2)cc1	-3	1	-5	-3	1	-10
CCS(=O)(=O)c1ccc2oc(SCC(=O)Nc3ccc(OC)cc3OC)nc2c1	27	7	-4	-3	1	-19
Cc1ccc(C(O)c2ncc(-c3ccc(C(F)(F)F)cc3)[nH]2)cc1F (centres undefined)	-3	-3	-2	-1	0	-8
CN(C)C(CNC(=O)C1CCN(S(=O)(=O)c2cc(Cl)ccc2Cl)CC1)Cc1ccccc1 (centres undefined)	12	-2	4	-7	1	-8
COc1ccc(CCNC(=O)c2ccc3c(c2)S(=O)(=O)N=C2CCCCCN23)cc1	-3	1	-4	-4	0	-4
O=C(NCc1cccnc1)C1CCCN(S(=O)(=O)c2cccc3nsnc23)C1 (centres undefined)	-9	-22	38*	-9	0	14
CC1CC(C)CN(CCCNC(=O)C2CCCN(c3ncnc4c3nc3n4CCCCC3)C2)C1 (centres undefined)	-6	-19	29*	-12	0	2
Cc1nnc(SCC(=O)Nc2ncc(S(=O)(=O)c3ccc([N+](=O)[O-])cc3)s2)s1	44*	11	-11	-4	1	1
O=C(c1cccc(C(F)(F)F)c1)N1CCC(O)(CS(=O)(=O)Cc2ccc(Cl)cc2)CC1	-10	-5	7	0	0	29*
C/C(=N/NC(=O)CNC(=O)c1ccccc1F)c1ccc2c(c1)CCCC2	-4	7	2	-10	0	0
